Hit rate of the full screen: of about 48,000 compounds, about 13,000 (27%) showed an effect of 50% or more. The list shows a part of the results.

The test system of this experiment is Wolbachia pipientis. The experiment can be described thus: Anti-Wolbachia Cell-Based Screen. Format: functional. Also noted: scale not given: in the data most compounds retested in dose-response had high values. As to conditions: 5 µM.
With `CCCn1nc(-c2nc(COC)no2)ccc1=O`, the “Percent Effect” value is -14.93%.

As for `CN(C)S(=O)(=O)c1ccc(CN2CCCC2c2cccs2)o1` (stereo not given), the “Percent Effect” value is 169.9%.

Turning to `CS(=O)(=O)CCNCc1ccc(OCc2ccccn2)cc1`, the “Percent Effect” value is -3.882%.

As for `CC(O)CN1CCC(CN(C)Cc2cc(C#N)ccc2F)CC1` (stereo not given), the “Percent Effect” value came out at -5.082%.

As for `CN1Cc2ccccc2CC2(CCN(C(=O)[C@H]3CCCO3)CC2)C1=O`, the “Percent Effect” value is listed as -50.23%.

For `CC(C)(C)N1CC(C(=O)N2CCN(CCn3cccc3)CC2)CC1=O` (stereo not given), the “Percent Effect” value was determined as -2.783%.

`O=C1[C@H]2CN(c3ncc(F)cn3)C[C@H]2CN1CC1CC1`: the “Percent Effect” value is recorded as 15.28%.

As to `Cc1cnccc1CN1C[C@@H](O)[C@H](Oc2cccc(F)c2)C1`, the “Percent Effect” value is given as -1.659%.

As for `Cc1noc(C2CCCN(C(=O)c3ccc(F)cc3F)C2)n1` (stereo not given), the “Percent Effect” value came to -2.652%.

For the compound `Cc1n[nH]c(-c2ccc(NC(=O)C(C)N3CCN(C)CC3)cc2)n1` (stereo not given), the “Percent Effect” value is listed as 0.753%.

Regarding `O=C(NC[C@H]1OC[C@@H](NCc2ccccn2)[C@@H]1O)c1ccc(F)cc1`, the “Percent Effect” value was found to be 4.298%.

On to `CC(C)OCCN1CCC(N2CCN(C)C2=O)CC1`, for which the “Percent Effect” value is given as 7.095%.

Turning to `O=c1ccc(-n2ccnc2)nn1CCNS(=O)(=O)c1ccc(Cl)s1`, the “Percent Effect” value is on record as 9.208%.

On to `CCn1ccnc1CN1CCCN(C(=O)c2cnc(C)cn2)CC1`, for which the “Percent Effect” value is 120.4%.

Regarding `Cc1ccc(=O)n(CC2(O)CCN(Cc3cccs3)CC2)n1`, the “Percent Effect” value came out at 102.3%.

In the case of `CC(NCc1cccc2c1OCCO2)c1cc2c(cc1Br)OCCO2` (stereo not given), the “Percent Effect” value is -2.569%.

As for `CCN1CC2(CCC1=O)CCN(C(=O)c1ccc(Cl)cc1O)CC2`, the “Percent Effect” value is reported as -7.361%.

In the case of `O[C@@H]1CN(CC2=Cc3cc(Cl)ccc3OC2)CC[C@H]1N1CCCCCC1`, the “Percent Effect” value is on record as 0.906%.

With `O=C(NC1CCN(c2cc(-n3ccnc3)ncn2)CC1)c1ccncc1`, the “Percent Effect” value is given as 4.759%.

For the compound `CSc1ccc(C(=O)N2C[C@H]3CC[C@@H]2CN(Cc2cccnc2)C3)cc1`, the “Percent Effect” value is on record as 37.83%.

In the case of `Cc1noc(C2CCCN(C(=O)c3cncc(Br)c3)C2)n1` (stereo not given), the “Percent Effect” value was -3.695%.

For `CCC1=NC2(CCC(C(=O)Nc3ccc(C)nc3)CC2)C(=O)N1C` (stereo not given), the “Percent Effect” value is given as 107.3%.

With `CN1CCC(N(C)C[C@H]2CC[C@@H](Cc3cccc(O)c3)O2)CC1`, the “Percent Effect” value is listed as -5.981%.

As for `Cc1cccc(=O)n1CCC(=O)N(C)Cc1cccc2ncccc12`, the “Percent Effect” value was -4.376%.

Turning to `Cc1[nH]ccc1C(=O)N(Cc1ccc(O)cc1)CC1CC1`, the “Percent Effect” value is listed as 16.53%.

Consider `Cc1cnn(-c2cncc(C(N)=O)c2)c1`, for which the “Percent Effect” value is -7.115%.

As to `CCCN1CCC(NN2CCN(C)CC2)CC1`, the “Percent Effect” value is listed as 6.891%.

With `O=C(NCC1CC1)c1cc(C2CC2)nc2onc(C3CCCNC3)c12` (stereo not given), the “Percent Effect” value came to 103.5%.

With `O=C(NCC1CCOCC1)c1cc(-c2cccnc2)c2cnccc2n1`, the “Percent Effect” value turned out to be 94.41%.

As for `Cc1nc(NC(=O)CCN2C(=O)c3ccccc3NC2C(C)C)sc1C` (stereo not given), the “Percent Effect” value was determined as 126.1%.

For the compound `Cc1cc(C(=O)N2CCn3cnc(COCC4CC4)c3C2)no1`, the “Percent Effect” value is on record as -11.47%.

Consider `Cc1ncsc1CN1CCn2c(COCC3CC3)cnc2C1C.O=C(O)C(F)(F)F` (stereo not given), for which the “Percent Effect” value was 6.232%.

With `CC(C)(NCc1cccc(C#N)c1)c1ccc2c(c1)OCO2`, the “Percent Effect” value is on record as 0.8425%.

Regarding `Cc1nccn1CCCN1CCCC(c2nccn2CC2CCC2)C1` (stereo not given), the “Percent Effect” value was 94.54%.

In the case of `CCCC(=O)N(CC)C(c1cccnc1)c1ccc2c(c1)CCO2` (stereo not given), the “Percent Effect” value was -14.24%.

(Values after ChEMBL document CHEMBL3988442, “University of Dundee, Small-Polar-MMV Screening Library” (2021).)
